Experimental findings from PubChem BioAssay (NCI) are described below.

About 79,000 compounds went through this panel and 15% of them were active in at least one assay; those are over-represented in the sample as a whole. Values without a mark were called inactive. Activity calls are given as the source filed them. Cut-off read from the data, not from the text of the source: active = growth inhibition above about 70%; inactive = the rest.

The test is described as follows: NCI Yeast Anticancer Drug Screen. Data for the wt1 strain (AID 149).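 Note: 0% = growth of vehicle-treated wt1 cultures.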 Particulars: S. cerevisiae wt1 strain (SPY 50644) growth inhibition, stronger effect = higher value. The protocol: Growth inhibition of yeast strains with defined genetic alterations is measured as a screen for potential anti-cancer activity. Selected strains with alterations in DNA damage repair or cell cycle control were exposed to compounds and growth inhibition was measured relative to vehicle treated controls. The strain used in this assay is wt1

With `COc1ccc(C(=O)OCCc2ccccc2)cc1`, the growth inhibition by setting is: (at 1.2 µM) -2%; (at 3.7 µM) -5%; (at 11.0 µM) -5%; (at 33.0 µM) -7%; (at 100.0 µM) -8%.
For `NCC(O)CSCc1ccc(Cl)cc1` (stereo not given), the growth inhibition reads like this: (at 1.2 µM) -3%; (at 3.7 µM) -5%; (at 11.0 µM) -3%; (at 33.0 µM) -3%; (at 100.0 µM) 0%.
For `CN(C)/N=N/c1nc[nH]c1C(N)=O`, the growth inhibition reads like this: (at 1.2 µM) 0%; (at 3.7 µM) -1%; (at 11.0 µM) -3%; (at 33.0 µM) -1%; (at 100.0 µM) 88% (active).
As to `CCCCCCC(CCl)c1sc(-c2csc(CCNC(=O)OC(C)(C)C)n2)nc1C(=O)OC` (stereo not given), the growth inhibition runs as follows: (at 1.2 µM) -1%; (at 3.7 µM) -4%; (at 11.0 µM) -5%; (at 33.0 µM) -5%; (at 100.0 µM) 30%.
On to `O=C1C(Br)=CC(Br)(Br)C=C1Br`, for which the growth inhibition is, setting by setting: (at 1.2 µM) 6%; (at 3.7 µM) 9%; (at 11.0 µM) 47%; (at 33.0 µM) 97% (active); (at 100.0 µM) 99% (active).
In the same order, the values of `Cc1ccc(N(C=O)c2c([N+](=O)[O-])cc([N+](=O)[O-])c3c2=[N+]([O-])CN=3)cc1` are 3%, 23%, 20%, 89% (active) and 98% (active).
In the case of `COc1cc(NCCCCCNC(C)C)c2ncccc2c1Cl`, the growth inhibition (at 1.2 µM) is -2%; the growth inhibition (at 3.7 µM) is 3%; the growth inhibition (at 11.0 µM) is 1%; the growth inhibition (at 33.0 µM) is 2%; the growth inhibition (at 100.0 µM) was -8%.
With `c1cc(Nc2ccc3c(c2)OCO3)c2cc(C3CCCCC3)ccc2n1`, the growth inhibition (at 1.2 µM) is 0%; the growth inhibition (at 3.7 µM) is 0%; the growth inhibition (at 11.0 µM) was -4%; the growth inhibition (at 33.0 µM) is -6%; the growth inhibition (at 100.0 µM) is 34%.
